# An excerpt weighted towards active compounds, which were near 3.4% of everything screened.
# PP1 counter: PP1-alpha phosphatase inhibitors, primary screen, counter-screen for PP5 inhibitor project, biochemical, fluorescence, OMFP substrate, single point; Serine/threonine-protein phosphatase PP1-alpha catalytic subunit (Homo sapiens), P62136; purified PP1alpha; inhibition, % at 6.7 µM; hit rate 0.9% among 320,000;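 active = inhibition above the mean inhibition of all tested compounds plus 3 SD, computed separately for each screening campaign, cut at about 15% in these data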
# PAFAH2 inh: PAFAH2 enzyme inhibitors, primary screen, biochemical, fluorescence polarization, human | Platelet-activating factor acetylhydrolase 2, cytoplasmic (Homo sapiens), Q99487 | recombinant PAFAH2, FP-rhodamine activity probe | inhibition, % at 3.39 µM | hit rate 0.99% among 340,000 | AID 492956, 2010;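 active = inhibition above the mean over all tested compounds plus 3 SD, cut at about 30% in these data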;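 note: inhibitors block probe labeling of enzyme so polarization drops; 0% = enzyme with DMSO and 100% = wells lacking PAFAH2 protein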
# PP5 inh: PP5 phosphatase inhibitors, primary screen, biochemical, fluorescence | hit rate 0.18% among 320,000 | Serine/threonine-protein phosphatase 5 (Homo sapiens), P53041 | purified PP5c, OMFP substrate fluorescence | inhibition, % at 6.7 µM;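 active = inhibition above the campaign's mean inhibition across all tested compounds plus 3 SD, cut at about 9.5% in these data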;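 note: 0% = DMSO only and 100% = 100 µM cantharidin control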
# PAFAH1B3 inh: PAFAH1B3 enzyme inhibitors, primary screen, biochemical, fluorescence polarization, human; Platelet-activating factor acetylhydrolase IB subunit alpha1 (Homo sapiens), Q15102; recombinant PAFAH1B3, FP-rhodamine probe; inhibition, % at 3.39 µM; hit rate 0.28% among 340,000; AID 492972, 2010;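 active = inhibition above the screen-wide average of all tested compounds plus 3 SD, cut at about 25% in these data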;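 note: 0% = enzyme with DMSO only and 100% = wells lacking PAFAH1B3 protein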
# PAFAH1B2 FP inh: PAFAH1B2 enzyme inhibitors, primary screen, biochemical, fluorescence polarization, human; recombinant PAFAH1B2, FP-rhodamine activity probe; AID 492953, 2010; inhibition, % at 3.39 µM; hit rate 1.2% among 340,000;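 active = inhibition above the mean of all tested compounds plus 3 SD, cut at about 24% in these data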;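 note: 0% = enzyme with DMSO and 100% = wells lacking PAFAH1B2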
# Target sequence (P68402 whole entry, looked up): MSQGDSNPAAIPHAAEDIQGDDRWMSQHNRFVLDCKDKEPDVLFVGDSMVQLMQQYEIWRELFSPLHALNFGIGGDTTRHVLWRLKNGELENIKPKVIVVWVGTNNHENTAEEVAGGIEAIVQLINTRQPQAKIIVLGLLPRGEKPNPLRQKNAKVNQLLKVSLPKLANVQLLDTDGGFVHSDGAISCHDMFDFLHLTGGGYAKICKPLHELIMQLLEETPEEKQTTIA
# pPAFAH inh: pPAFAH enzyme inhibitors, primary screen, biochemical, fluorescence polarization, human | recombinant pPAFAH, FP-rhodamine probe fluorescence polarization | inhibition, % at 3.39 µM | hit rate 1.5% among 330,000 | AID 463082, 2010;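 active = inhibition above the mean inhibition across the screen plus 3 SD, cut at about 25% in these data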;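 note: inhibitors block binding of the rhodamine activity-based probe so polarization drops; 0% = enzyme with DMSO and 100% = wells lacking pPAFAH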
# An asterisk follows results filed as active; / = no result given; ! = not confirmed by another sample.
SMILES,PP1 counter,PAFAH2 inh,PP5 inh,PAFAH1B3 inh,PAFAH1B2 FP inh,pPAFAH inh
Cc1cccc(OCc2nnc(SCC(=O)O)n2-c2ccccc2)c1,1,-1,3,2,2,2
CC1(OC(=O)CCc2ccccc2)C(=O)C=C2C=C(C3CC3)OC=C2C1=O (stereo not drawn),4,/,-1,/,/,33*
COc1ccc(-n2c(C)cc(-c3csc(N)n3)c2C)cc1,17*,1,1,6,-3,9
CCC(C)(C)c1ccc(OCCCC[n+]2ccccc2)c(C(C)(C)CC)c1,15*,-1,6,3,-2,3
Cc1c(O)cccc1C(=O)N[C@@H](CSc1ccccc1)[C@H](O)CN1C[C@H]2CCCC[C@H]2C[C@H]1C(=O)NC(C)(C)C,17*!,-2,3,-2,1,0
O=[N+]([O-])c1ccc(N2CCOCC2)c([N+](=O)[O-])c1,/,-2,/,0,1,/
O=c1oc2ccccc2nc1/C=C(O)/C=C\c1ccccc1,4,2,1,-2,6,33*
COc1ccc(OCC(=O)Nc2ccc(N3CCCCC3)cc2)cc1,-1,8,5,9,7,3
COc1ccc2c(c1)[nH]c1c(N3CCN(Cc4ccc5c(c4)OCO5)CC3)ncnc12,2,-2,2,1,7,31*
CC(C)(C)c1ccc(OCCC(=O)Nc2cccc(S(=O)(=O)N3CCCCC3)c2)cc1,16*,-15,0,-32,-22,0
Cc1ccc(Sc2c([N+](=O)[O-])ncn2C)cc1,0,-2,0,-1,-1,-1
CCOCCSc1nc2c(c(-c3cccs3)c1C#N)CC/C2=C/c1cccs1,-3,1,-2,4,2,27*
CCCc1cc(=O)[nH]c(SCC(=O)Nc2ccc(C)cc2)n1,-3,4,-1,5,5,1
CCOC(=O)c1nn(-c2ccccc2)c(-c2ccccc2)c1C(=O)c1ccccc1,1,8,2,10,0,9
CC(=O)N1CCCc2cc(S(=O)(=O)N3CCCC(C(=O)Nc4cccc(C)c4)C3)ccc21 (stereo not drawn),2,0,-2,10,0,33*
Cc1ccc(C)c(NC(=O)CSc2sc3c(O)cc(=O)[nH]c3c2C#N)c1,3,18,2,10,4,18
CCOC(=O)CSc1nnc(-c2ccccc2NC(=O)c2ccccc2)o1,-3,-23,1,-3,1,3
O=c1oc(Cl)c(Cl)c2ccccc12,2,35*,3,16,0,2
CN(C)c1nc(-c2ccccc2)c2cc(Cl)ccc2n1,0,2,-1,-2,2,-2
COc1ccc(S(=O)(=O)N2CCOCC2)cc1NC(=O)c1cc2ccccc2o1,/,8,/,2,-1,/
COc1cccc(N=c2oc3cc(O)ccc3cc2C(=O)NCC2CCCO2)c1 (stereo not drawn),-5,11,-1,7,4,25*
O=C(Nc1nc(-c2cccs2)c(C(=O)C(F)(F)F)s1)c1ccccc1,-1,-7,1,-9,0,2
O=C(CCn1nnc2ccccc21)Nc1nnc(COc2ccccc2F)s1,1,2,4,1,18,0
COc1ccc(CCN(C)C(=O)c2cccc(S(=O)(=O)NCc3ccccc3)c2)cc1OC,-1,-4,1,12,-5,-3
COc1ccc2[nH]cc(CCNC(=O)COc3cc(C)cc4oc(=O)cc(C)c34)c2c1,6,16,1,7,25*,3
COc1ccc(S(=O)(=O)NCCc2c(C)nn(C)c2Oc2ccccc2)cc1,2,-2,4,4,5,9
CCOc1ccc(C2C3=C(CCCC3=O)Nc3ccc4ncccc4c32)cc1 (stereo not drawn),-4,0,3,7,1,29*
COc1c(O)cc2oc(-c3ccc(O)cc3)cc(=O)c2c1O,-4,5,1,4,6,8
N#CC1=C(S)N(c2ccccc2)C(c2ccc(-c3cc(Cl)ccc3Cl)o2)NC1=O (stereo not drawn),13,-2,2,5,7,36*

# Screening data as filed in PubChem.
